Compounds with a hit are over-represented: about 4.7% of the library has one in this group of screens.
tim10-1 inh – tim10-1 yeast growth inhibition; S. cerevisiae tim10-1 ts strain growth, BacTiter-Glo, 24 h; inhibition, % at 20 µM; 330,000 compounds, 2.2% hits; AID 463190;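 active = inhibition of at least 40%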;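 also: mutant grown at 25 °C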
PfHsp90 set2 – reduces growth (ATP signal) of yeast expressing P. falciparum Hsp90; S. cerevisiae expressing PfHsp90, BacTiter-Glo ATP, 48 h; yeast lacking PDR1 and PDR3 efflux regulators; inhibition, % at 9.4 µM; 310,000 compounds, 0.32% hits; AID 504621;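 active = every replicate shows inhibition above about 80%, whatever the replicate mean, limit read from the data; inconclusive = mean inhibition reaches the set limit but some replicate falls short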
ATG4B inh – ATG4B (human) cysteine protease inhibition | ATG4B cleavage of LC3-PLA2, NBD-HPC fluorescence, 1 h | inhibition, % at 8.33 µM | Q9Y4P1 | 340,000 compounds, 0.51% hits; in the data active = inhibition above about 40%
Target sequence (Q9Y4P1 whole entry, looked up): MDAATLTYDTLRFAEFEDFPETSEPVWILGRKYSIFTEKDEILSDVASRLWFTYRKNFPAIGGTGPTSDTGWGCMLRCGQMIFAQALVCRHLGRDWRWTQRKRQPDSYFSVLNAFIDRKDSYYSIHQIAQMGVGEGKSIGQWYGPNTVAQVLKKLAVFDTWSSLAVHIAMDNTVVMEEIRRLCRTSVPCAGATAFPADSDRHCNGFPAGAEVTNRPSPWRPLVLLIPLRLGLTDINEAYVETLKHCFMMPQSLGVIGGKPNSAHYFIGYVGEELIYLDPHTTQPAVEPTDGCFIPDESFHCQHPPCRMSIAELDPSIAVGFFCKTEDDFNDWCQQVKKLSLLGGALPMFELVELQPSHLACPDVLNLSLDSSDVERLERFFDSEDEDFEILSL
TIM10 inh – growth inhibitors of TIM10 yeast strain; inhibition, % at 10 µM; 330,000 compounds, 1.4% hits; S. cerevisiae TIM10 strain growth, BacTiter-Glo luminescence, 24 h;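 active = inhibition of 40% or more at the single tested concentration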;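 also: wild-type TIM10 isogenic control strain grown at permissive 25 °C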
SKKanGAS inh – blocks kanamycin growth of S. pyogenes SKKanGAS strain; BacTiter-Glo, 6 h; inhibition, % at 7.5 µM; 300,000 compounds, 1.3% hits; AID 1662;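 active = mean replicate score, as percent of positive control median, at least 50; inconclusive = mean below 50 but one replicate at or above 50; inactive = mean and every replicate below 50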;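 also: strain carries kanamycin resistance gene driven by streptokinase promoter and grows in 40 µg/ml kanamycin; loss of luminescence reflects streptokinase promoter inhibition or plain growth inhibition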
tim23-1 inh – growth inhibitors of tim23-1 mutant yeast; S. cerevisiae tim23-1 growth, BacTiter-Glo luminescence, 24 h; inhibition, % at 20 µM; 330,000 compounds, 1.3% hits; AID 463212;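 active = growth inhibition of the mutant yeast at or above 50%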;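 also: temperature-sensitive mutant grown at 25 °C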
tim10 confirm – TIM10 yeast growth inhibition, confirmed. 4,600 compounds, 63% hits. S. cerevisiae tim10 strain growth, BacTiter-Glo luminescence, 24 h. inhibition, % at 10 µM. shares compounds with TIM10 inh;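 active = inhibition of yeast growth at or above a set limit in either of two replicates at 10 µM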; also: this counterscreen used the strain with wild-type TIM10
Hits are given with their value; – = inactive; ? = inconclusive; · = no result shown.

SMILES	tim10-1 inh	PfHsp90 set2	ATG4B inh	TIM10 inh	SKKanGAS inh	tim23-1 inh	tim10 confirm
CCC(CO)Nc1ccc(-c2nn(C)c(=O)c3ccccc23)cc1[N+](=O)[O-] (stereo unspecified)	–	–	–	–	–	–	·
Cc1ccc2c(c1)c1nc3ccccc3nc1n2CCN1CCOCC1	–	–	–	48.1	–	–	–
Cc1c(C(=S)Nc2ccccc2)cnn1-c1ccc([N+](=O)[O-])cc1	–	–	–	42.8	–	–	–
Cc1cc(CC(C)C)n(-c2nc3ccccc3c(=O)n2OCc2ccccc2)n1	–	·	–	40.3	–	–	36.9
COc1cc2c(C(=O)N3CCOCC3)c(CSc3ccccc3)n(C)c2cc1Br	–	–	–	40	–	–	30
Cc1ccc(NC(=S)Nc2ccc(OC(F)F)c(Cl)c2)cc1F	–	–	–	42	?	–	36
CC(C)COc1ccc(-c2nn(-c3ccccc3)cc2CO)cc1	–	–	–	–	–	–	·
COc1ccc(/C(O)=C2\C(=O)C(=O)N(c3cc(C)on3)C2c2ccccc2OC)cc1C (stereo unspecified)	–	–	–	–	–	–	·
CCc1nnc(NC(=O)c2cccnc2)s1	–	·	–	–	–	–	·
O=C(c1ccccc1)N1CCN(c2ncccn2)CC1	–	–	–	–	–	–	·
O=C(Nc1cccc2nsnc12)C1CC(=O)N(c2ccccc2)C1 (stereo unspecified)	–	–	–	–	–	–	·
O=C(C#Cc1cccc([N+](=O)[O-])c1)c1ccccc1	–	137.3	·	80.0	–	–	83.1
CC(C)(C)c1ccc(C(=O)OCC(=O)NC2CC2)cc1	–	–	–	–	·	–	·
CCc1cccc2c(C(=O)COC(=O)c3nccnc3N)c[nH]c12	–	–	–	–	–	–	·
COc1nnc(-c2ccc(N3CCOCC3)c(NC(=O)c3ccccc3)c2)c2ccccc12	–	–	–	40	–	–	–
O=C(Oc1ccc(OC(=O)c2ccco2)c(S(=O)(=O)c2ccc(Cl)cc2)c1)c1ccco1	–	–	–	48.9	–	–	–
CCOC(=O)C1=C(C)N(CCCC(=O)O)C(=O)NC1c1ccccc1OS(=O)(=O)c1ccccc1[N+](=O)[O-] (stereo unspecified)	–	–	–	97	–	–	–
CN1CCC(=NNC(=O)CN(c2ccc([N+](=O)[O-])cc2)S(=O)(=O)c2ccccc2)CC1	–	–	–	40.4	–	–	30.8
Cc1cccc(C(=O)c2c(N)sc3c2CCCC3)c1	–	–	–	–	–	–	·
Cc1ccc(S(=O)(=O)NN2C(=O)/C(=C/c3ccc(F)cc3)SC2=S)cc1	–	–	–	–	–	–	·
CCOC(=O)CSc1nnc(CNc2ccc(Cl)cc2)n1-c1ccccc1	–	·	–	–	–	–	·
CCCC(=O)NC(=S)Nc1ccc(NC(=O)c2cccs2)cc1	–	·	–	45	–	–	–
COc1ccc(-c2cc(C3CCN(c4cc(Cl)nc(N)n4)CC3)[nH]n2)cc1	–	–	–	43	–	–	–
COc1cccc(C=NNC(=O)C2CC2)c1	·	–	–	·	·	·	·
COc1cccc2cc(-c3nc4ccccc4o3)c(=O)oc12	–	–	–	60	–	–	67
SMILES	tim10-1 inh	PfHsp90 set2	ATG4B inh	TIM10 inh	SKKanGAS inh	tim23-1 inh	tim10 confirm
Cc1ccc(NC(=O)COC(=O)Cc2cccs2)cc1S(=O)(=O)N1CCOCC1	–	–	–	97.4	–	–	–
COc1ccc(N2CCN(C(=O)c3cn(C4CCCC4)c(=O)c4c3c3ccccc3n4C)CC2)cc1	–	–	–	–	–	–	·
c1ccc(N2CCN(c3nc(-c4ccccn4)nc4ccccc34)CC2)cc1	–	–	–	40.4	100.0	–	–
CC(C)(C)NCCOCCOc1ccccc1-c1ccccc1	–	–	–	–	–	–	·
Cc1cccc(C)c1OCC(=O)Nc1ccc(NC(=O)c2ccco2)cc1	–	·	–	–	–	–	·
COc1ccc2c(=O)c3c(=O)n(Cc4ccco4)c(C(C)C)nc3oc2c1	–	–	–	–	–	–	·
CCCC(=O)Nc1ccc(NC(=O)c2cccs2)cn1	–	–	–	40	–	–	–
Cc1ccc(N2C(=O)c3cccc(Oc4ccc(Cl)cc4)c3C2=O)c(C)c1	–	–	–	42	–	–	–
CN(CC(=O)OCC(N)=O)S(=O)(=O)c1ccc(Cl)cc1	–	–	–	40	–	–	–
COc1ccc2[nH]c3c(c2c1)CC(C)NC3=O (stereo unspecified)	–	–	–	–	–	–	·
CC(=O)c1ccccc1NS(=O)(=O)c1c(C)nn(-c2ccccc2)c1C	–	–	–	47	–	–	–
CCc1nnc(NC(=O)COc2ccccc2[N+](=O)[O-])s1	–	–	–	40	–	–	–
CCn1c(O)c(C=NCc2cccs2)c(=O)n(CC)c1=S	–	–	–	42	–	–	–
CCOC(=O)CCS(=O)(=O)c1nc(-c2ccccc2)cc(C(F)(F)F)n1	–	–	–	52	–	–	58
O=C(Nc1ccc(NC(=O)c2cccs2)cn1)c1ccccc1	–	–	–	42	–	–	30
COCCn1c(SCC(=O)Nc2cc(C)cc(C)c2)nnc1C(C)C	–	–	–	–	–	–	·
FC(F)(F)c1nnc(-c2ccccc2)nc1Sc1ccccc1	–	–	–	45	–	–	–
CCCCCCCCCCCCCCCC[n+]1ccc(C(N)=O)cc1	–	104	–	48	·	–	–
OCC(Cc1ccccc1)Nc1c2ccccc2nc2ccccc12 (stereo unspecified)	–	–	–	56	–	–	–
O=C1CC2(CCN(C(=O)c3c(F)cccc3F)CC2)Oc2ccccc21	–	–	–	–	–	–	·
CCCCCCC1CCC(C(=O)Nn2c(C)nc3ccccc3c2=O)CC1 (stereo unspecified)	–	–	–	–	–	–	·
CCOC(=O)Cc1csc(NC(=S)NC(=O)c2ccccc2Br)n1	–	–	–	42	–	–	–
CC1Cc2ccccc2N1C(=O)CSc1nnnn1-c1ccc2c(c1)OCCO2 (stereo unspecified)	–	–	–	–	–	–	·
Cc1ccc(S(=O)(=O)n2nc(OC(=O)c3ccccc3C)cc2N)cc1	–	–	–	–	–	–	·
Cc1cc(NC(=O)CCCS(=O)(=O)c2nc(-c3cccs3)cc(C(F)(F)F)n2)no1	–	–	–	49	–	–	37
O=C(N=Nc1c(O)[nH]c2ccccc12)c1cccs1	–	–	–	62	–	–	47
CCOC(=O)N1CCC(N2CCCC(CO)(Cc3ccccc3C)C2)CC1 (stereo unspecified)	–	–	–	–	–	–	·
C=CCc1c(C)nc(-c2ccccc2)nc1Nc1ccc(O)cc1	–	–	–	40	–	–	–
